An excerpt weighted towards active compounds, which were near 19% of everything screened.
DT40 TDP1 CPT – growth inhibition of DT40 Tdp1-/-;hTDP1 cells with camptothecin (screen for TDP1 inhibitors). chicken DT40 Tdp1-/-;hTDP1 cells + 20 nM CPT, ATP luminescence, 48 h. Potency, µM (doses to about 46.2 µM), without a hit: top-dose activity change, negative = growth inhibition, hits mostly inhibitors. 12% of 420,000 active; further: nearly all actives have a fitted effect of over 55% in size
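Chicken DT40 Tdp1-/- cells complemented with human TDP1, 400 cells/well, exposed to compounds plus 20 nM camptothecin for at least 48 h at 37 C; viability read as ATP content by CellTiter-Glo luminescence.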
TDP1 cell noCPT – qHTS for Inhibitors of human tyrosyl-DNA phosphodiesterase 1 (TDP1): qHTS in cells in absence of CPT; DT40 Tdp1-/- hTDP1 cells, no CPT, ATP luminescence, 48 h; Potency, µM (series often up to 46.2 µM), without a hit: at the top dose activity change, negative = growth inhibition, usual class: inhibitors; 15% of 420,000 active; further: nearly all actives have a fitted effect of over 55% in size
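Chicken DT40 Tdp1-/- cells complemented with human TDP1, screened without camptothecin (DMSO vehicle only), 400 cells/well. Compounds pin-transferred, cells incubated at 37 °C for at least 48 hr. Growth read as ATP-dependent luminescence (CellTiter-Glo, 30 min at RT).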
KB-V1 MDR tox – KB-V1 MDR subline cytotoxicity | AID 1347076 | 3.4% of 400,000 active | Potency, µM (titrated, usually from 46.1 µM), actives largely listed as cytotoxic | KB-V1 MDR cells viability, CellTiter-Glo, 72 h; further: nearly all actives have a fitted effect of over 60% in size
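qHTS viability screen in drug-selected KB-V1 MDR cells: 72 h compound treatment at 37 degrees C, ATP luminescence end point.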
HT1080 IDH1KD tx – toxicity to HT-1080 IDH1 knockdown cells (counter line) | Potency, µM (top dose mostly 46.1 µM), without a hit: top-dose activity, negative = toxicity, most hits filed as cytotoxic | AID 686971 | HT-1080 IDH1 knockdown viability, ATP luminescence, 48 h | 2% of 360,000 active;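 further: 0% = DMSO wells and -100% = cell-free medium wells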
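Luminescent ATP read-out (CellTiter-Glo, 10 min at room temperature) after 48 h compound exposure at 37 °C gave viability of IDH1-knockdown HT-1080 cells. Activity was normalised to DMSO and cell-free wells, then fitted as concentration-response curves.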
KB-3-1 cytotox – kills parental KB-3-1 adenocarcinoma cells | KB-3-1 viability, CellTiter-Glo ATP luminescence, 72 h | Potency, µM (series often up to 46.1 µM), most hits filed as cytotoxic | 1.4% of 400,000 active; further: nearly all actives have a fitted effect of over 60% in size
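Parental KB-3-1 viability, qHTS format: 72 h compound exposure, 37 °C; CellTiter-Glo; media-only wells and DMSO plates as controls; concentration-effect fits on corrected data.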
HT1080NT lethal – kills 2HG-producing HT-1080-NT fibrosarcoma cells; AID 686970; HT-1080-NT fibrosarcoma viability, CellTiter-Glo ATP luminescence, 48 h; Potency, µM (doses to about 46.1 µM), inactives show at the highest dose activity, negative = less viability, actives largely listed as cytotoxic; 1.6% of 360,000 active;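 further: NT is the 2HG producing partner of a matched IDH1 knockdown line; 0% = DMSO-treated cells and -100% = media-only wells without cells; nearly all actives have a fitted effect of over 55% in size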
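Viability of the 2HG-overproducing fibrosarcoma line after 48 hours of compound exposure at 37 degrees C was determined by luminescence with CellTiter-Glo, and concentration-effect curves were then fitted and categorized.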
The depositor's hits bear a star; i = inactive; ? = inconclusive; nt = no result given; [ ] = remark or other dose. The call rests on the fitted dose curve; in most records, active means well fitted curve in the direction sought with a large enough effect; inconclusive means small, poorly fitted or top-dose-only effect, or another doubt; inactive means no such curve, though single readings can be large; an effect the other way counts as inactive or inconclusive. Unless noted, on the % scale 0 is the no-effect control and ±100 the full control effect; potency means the concentration at half of the fitted maximal effect.

SMILES	DT40 TDP1 CPT	TDP1 cell noCPT	KB-V1 MDR tox	HT1080 IDH1KD tx	KB-3-1 cytotox	HT1080NT lethal
CCCCCCCCCCn1c2c(c(=N)c3c1CCC3)CCC2	0.26µM*	0.029µM*	i	?	?	1µM*
CC(C)NC(=O)CN1C(=O)COc2ccc(S(=O)(=O)N3CCCCCC3)cc21	-1%	1%	i	nt	i	nt
COc1ccc(CN(C(=S)Nc2ccccc2)C2CC(=O)N(c3ccc(F)cc3)C2=O)cc1 (stereo not drawn)	?	?	i	?	i	?
Cc1cc(NC(=O)CC2CCCC2)n(-c2nc3ccccc3[nH]2)n1	?	21µM*	18µM*	18µM*	?	?
Cc1ccccc1-n1ncc2c(SCC(=O)NC3CCCC3)ncnc21	21µM*	7.3µM*	?	-9%	i	-4%
OCCN1CCN(C2Cc3cc(Cl)ccc3Sc3ccc(Cl)cc32)CC1 (stereo not drawn) (tested in a mixture with another compound)	23µM*	?	?	?	?	?
CCOC(=O)c1c(C)[nH]c(C(=O)CSc2nnc(-c3cccs3)n2Cc2ccccc2)c1C	?	?	2.3µM*	?	i	-25%
CN(C)CCOC1c2ccccc2CCc2ccc3ccccc3c21 (stereo not drawn)	?	21µM*	?	16µM*	i	21µM*
Nc1ccc2nc(-c3cccs3)[nH]c2c1	21µM*	?	i	-23%	i	-9%
Cc1noc(C)c1-c1nc(CS(=O)(=O)c2ccc(F)cc2)no1	-17%	-23%	i	-1%	i	0%
NS(=O)(=O)c1ccc(NC(=O)CCC(=O)O)cc1	4%	0%	nt	nt	nt	nt
COC(=O)c1ccc(CO/N=C/c2ccc(OC)cc2)o1	10%	-10%	i	1%	i	-1%
CCCCn1c(=O)[nH]c(=O)c2c1nc(COC(=O)c1c(C)noc1C)n2CCC	-17%	5%	4.1µM*	4%	i	7%
S=C(NCC1CCCO1)N1CCN(c2cccc(Cl)c2)CC1 (stereo not drawn)	?	?	i	0%	i	-4%
O=C1c2ccc(O)c(O)c2C(=O)c2c(O)ccc(O)c21	10µM*	?	nt	nt	nt	nt
CCN1C[C@@H]2[C@@H]3C(=O)N(Cc4ccccc4)C(=O)[C@@H]3[C@](C)(C1=O)N2C(=O)c1ccc(F)cc1	-4%	7%	i	11%	i	4%
CCCN(Cc1cc2cc(OC)ccc2[nH]c1=O)C(=O)c1ccncc1	?	16µM*	i	?	?	?
Cc1ccc(C(C)(C)C)c(OCC(=O)NCCc2nc3ccccc3[nH]2)c1	13µM*	7.3µM*	i	nt	i	nt
Cc1ccc(Cl)cc1NC(=O)C1CCN(S(=O)(=O)c2cccc3nonc23)CC1	-9%	-28%	i	nt	i	nt
CC1=C(C(=O)OC(C)C)C2(O)C(=O)c3ccccc3C2(O)N1 (stereo not drawn)	-30%	-24%	i	-1%	i	-4%
COc1ccc(C(=O)Nc2ccccc2C(=O)N/N=C/c2ccncc2)cc1OC	16µM*	16µM*	?	26µM*	?	26µM*
COc1ccccc1N1CCN(C(=O)CCNS(=O)(=O)c2ccc(Br)s2)CC1	23µM*	18µM*	?	-8%	i	-10%
CCn1cc(CN2CCCC(C(=O)Nc3cccc(-c4cc5ccccc5[nH]4)c3)C2)cn1 (stereo not drawn)	4%	?	?	?	i	16µM*
CC(CC(=O)Nc1ccc2c(c1)c(=O)n(C)n2-c1ccccc1)c1ccccc1 (stereo not drawn)	5.2µM*	5.2µM*	10µM*	2.9µM*	4.6µM*	3.7µM*
O=C1OC(c2ccc(Cl)cc2)/C(=C(/O)c2ccccc2)C1=O (stereo not drawn)	16%	0%	i	-1%	i	14%
SMILES	DT40 TDP1 CPT	TDP1 cell noCPT	KB-V1 MDR tox	HT1080 IDH1KD tx	KB-3-1 cytotox	HT1080NT lethal
CCCCCC(C)NC(=S)NC(=O)c1cc(S(=O)(=O)N2CCOCC2)ccc1C (stereo not drawn)	?	?	?	-21%	i	-13%
CC1(C)CC2CC(C)(CN2/C=C2/CCCCC2=O)C1 (stereo not drawn)	?	?	i	0%	i	12%
COc1ccc(NC(=O)c2cccn2-c2nnc(N3CCCCC3)s2)c(OC)c1	?	?	i	nt	i	nt
C=CCN(CC=C)c1nc2ccccc2nc1C(C#N)C(=O)OCCOC (stereo not drawn)	21µM*	?	?	-10%[9.24 µM]	i	-4%
COc1ccc(NS(=O)(=O)c2cccc(NC(=O)NC3CCCCC3)c2)cc1	?	23µM*	i	-21%	i	?
CCN(CC)S(=O)(=O)c1cccc(NC(=O)c2cc(-c3cccs3)nn2-c2ccccc2)c1	21µM*	15µM*	3.7µM*	0%	i	12%
CCCCn1c(N)c(N(CCC(C)C)C(=O)CC2CCCC2)c(=O)[nH]c1=O	5%	-18%	i	10%	?	6%
Cc1nn(CC(=O)NCCc2ccccc2Cl)c(=O)c2nn(-c3ccccc3)c(C)c12	-22%	-22%	nt	nt	nt	nt
COc1ccccc1NC(=O)Cn1nnc(-c2ccccc2NC(=O)c2ccco2)n1	-14%	?	?	12%	i	10%
CCOC(=O)CCCNC(=O)CN1CCC(c2nc3ccccc3s2)CC1	-22%	?	?	-16%	i	-6%
COc1ccc(NC(=O)CN2CCC(C(=O)c3ccc(F)cc3)CC2)c(OC)c1	?	21µM*	i	1%	i	11%
O=C(O)C[C@H]1c2cc(C(F)(F)F)ccc2S(=O)(=O)N1C1CCN(Cc2ccccc2)CC1	-24%	-24%	i	13%	i	2%
COc1ccc(CCNC(=O)CCNS(=O)(=O)c2cccc(Cl)c2)cc1OC	0%	0%	i	0%	i	0%
Cc1cc(C)n2nc(C(F)(F)F)c(-c3ccccc3)c2n1	-11%	-2%	i	1%	i	18%
COc1cccc(N2CCN(S(=O)(=O)c3ccc(-c4cc(C(F)(F)F)on4)s3)CC2)c1	-11%	-17%	nt	nt	nt	nt
C/C(Cn1nc([N+](=O)[O-])cc1C)=N\NC(=O)c1cccc(Br)c1	-1%	-11%	i	-2%	i	-3%
